Results published in PubChem BioAssay (EPA / NIEHS).
Where “and” joins values, the source holds several entries; their conditions need not be identical. Equal entries are not always repeated. Records with an inconclusive call do not appear. The source holds several records for some structures; these can differ, active in one and inactive in another. Calls of active or inactive are those of the source. The calls were made as follows: active = hit-call score of the fitted dose curve at least 0.9, where 1 is the maximum; inconclusive = response in the unintended direction; inactive = score below 0.9.

Experiments:
[1] = TOX21_p53_BLA_p2_viability: Viability Assessment in the Tox21 HCT-116 p53 Agonism Beta-lactamase Assay, Phase 2 (AID 2283591);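 also: compound exposure lasted 16 h at 37 °C; actives lower the ATP signal meaning cytotoxicity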
In short: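 Cytotoxicity readout: CellTiter-Glo ATP luminescence, 30 min at room temperature, after the beta-lactamase read. Cells were HCT116 exposed 16 h at 37C to compounds pin-transferred at 217-fold dilution from DMSO stocks.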

[2] = biological target: Cellular tumor antigen p53 (Homo sapiens) (UniProt P04637); test: TOX21_p53_BLA_p2_ratio: Tox21 HCT-116 p53 Agonism Beta-lactamase Assay, Ratio, Phase 2 (AID 2283592)
In short: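 Ratio endpoint: beta-lactamase cleavage of CCF4-AM, blue (460 nm) over green (530 nm). HCT116 reporter line; 16 h treatment, 37C; substrate 2 h RT.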

[3] = biological target: Cellular tumor antigen p53 (Homo sapiens) (UniProt P04637); test: TOX21_p53_BLA_p3_ratio: Tox21 HCT-116 p53 Agonism Beta-lactamase Assay, Ratio, Phase 3 (AID 2283596)
In short: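 Cells were seeded at 4000/well, rested 5 h at 37C, then dosed with DMSO compound solutions (217-fold dilution) for 16 h. CCF4-AM substrate was loaded for 2 h at room temperature, and the 460/530 nm emission ratio was fitted for gain of signal versus DMSO.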

[4] = TOX21_p53_BLA_p4_viability: Viability Assessment in the Tox21 HCT-116 p53 Agonism Beta-lactamase Assay, Phase 4 (AID 2283597);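 also: hits lower the luminescence signal meaning cytotoxicity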
In short: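 Cytotoxicity was inferred from loss of CellTiter-Glo luminescence. HCT116 cells had been dosed with compounds after 5 h plating, incubated 16 h at 37C and 5% CO2, and exposed to the CCF4-AM substrate for 2 h.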

[5] = biological target: Cellular tumor antigen p53 (Homo sapiens) (UniProt P04637); test: TOX21_p53_BLA_p5_ratio: Tox21 HCT-116 p53 Agonism Beta-lactamase Assay, Ratio, Phase 5 (AID 2283599)
In short: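 Beta-lactamase reporter ratio (blue 460 nm over green 530 nm, 405 nm excitation) after 2 h CCF4-AM loading, in HCT-116 cells exposed 16 h at 37 C to compounds pinned at 217-fold dilution. Increases relative to DMSO baseline scored.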

[6] = TOX21_p53_BLA_p5_viability: Viability Assessment in the Tox21 HCT-116 p53 Agonism Beta-lactamase Assay, Phase 5 (AID 2283600)
In short: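 Luciferase-coupled ATP quantitation of cells treated for 16 h (37C, 5% CO2) with test chemicals delivered in DMSO via a 217-fold dilution; 4000 cells/well; reagent incubated 30 min at room temperature before luminescence reading.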

[7] = TOX21_p53_BLA_p3_viability: Viability Assessment in the Tox21 HCT-116 p53 Agonism Beta-lactamase Assay, Phase 3 (AID 2283593);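 also: cells exposed to compound for 16 h before reading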
In short: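 Cellular ATP was quantified by CellTiter-Glo luminescence, read after 30 min at room temperature. Beforehand, HCT116 cells (4000/well) received compound 5 h post-seeding, 217-fold diluted from DMSO, then incubated 16 h at 37C.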

[8] = ATG_XTT_Cytotoxicity: Cytotoxicity Assessment in the Attagene TRANS-FACTORIAL HepG2 Assay (AID 2283584)
In short: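 HepG2 human liver cells, transiently transfected with multiple GAL4-UAS reporter units, were dosed and read at 24 h by XTT as cell number. Loss of signal was fitted relative to DMSO negative control baseline.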

[9] = biological target: Cellular tumor antigen p53 (Homo sapiens) (UniProt P04637); test: TOX21_p53_BLA_p4_ratio: Tox21 HCT-116 p53 Agonism Beta-lactamase Assay, Ratio, Phase 4 (AID 2283601)
In short: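 Signal is the blue/green (460nm/530nm) ratio of cleaved versus uncleaved CCF4-AM substrate, read after 2 h substrate loading. Cells were HCT116 carrying the p53-responsive beta-lactamase reporter, dosed 16 h at 37C, 5% CO2; CellTiter-Glo measured in parallel.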

Measured: AC50

Sequence of Cellular tumor antigen p53 (Homo sapiens) (P04637 whole entry, looked up): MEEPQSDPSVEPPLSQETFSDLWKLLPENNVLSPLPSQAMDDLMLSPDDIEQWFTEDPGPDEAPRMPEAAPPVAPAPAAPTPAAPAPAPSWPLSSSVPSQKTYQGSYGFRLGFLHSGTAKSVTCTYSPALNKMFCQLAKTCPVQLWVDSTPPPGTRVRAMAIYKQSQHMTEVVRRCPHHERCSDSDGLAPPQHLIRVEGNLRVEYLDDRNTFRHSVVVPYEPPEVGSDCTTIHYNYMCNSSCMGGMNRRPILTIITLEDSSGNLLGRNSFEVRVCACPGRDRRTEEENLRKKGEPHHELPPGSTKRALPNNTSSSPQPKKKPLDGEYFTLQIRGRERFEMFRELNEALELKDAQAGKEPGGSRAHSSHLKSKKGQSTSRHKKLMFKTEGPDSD

OCCCCO
inactive: [1] | [2] | [3] | [4] | [5] | [6]

c1ccc2c(c1)Oc1ccccc1O2
active: [3] 86.4 µM
inactive: [1] | [2] | [7] | [3] | [4] | [5] | [6]

Nc1ccc(Br)cc1
inactive: [1] | [2] | [7] | [3] | [4] | [5] | [6]

O=C(Cc1ccccc1)OCCc1ccccc1
inactive: [1] | [2] | [4] | [5] | [6]

CCCSP(=S)(OCC)Oc1ccc(SC)cc1 (configuration not stated)
inactive: [8] | [4] | [5] | [9]

c1ccc(-c2cccc(-c3ccccc3)c2)cc1
inactive: [1] | [2] | [7] | [3] | [4] | [5] | [6] | [9]

O=[N+]([O-])c1cc([As](=O)(O)O)ccc1O
inactive: [1] | [7] | [3] | [5] | [6] | [9]

Oc1ccc(Cc2ccc(O)cc2)cc1
inactive: [8] | [2] | [3] | [6]

OC[P+](CO)(CO)CO
inactive: [2] | [3] | [5] | [9]

CCCCC(CC)C(=O)Cl (configuration not stated)
inactive: [1] | [2] | [7] | [3] | [5] | [6] | [9]

CC(=O)CN(CC(C)=O)N=O
inactive: [8] | [2] | [7] | [4]

CC(C)CP(=S)(S)CC(C)C
inactive: [8] | [3] | [6] | [9]

CCC[CH2][Sn]([Cl])([Cl])[CH2]CCC
active: [1] 552 nM and 2.76 µM | [2] 1.59 µM and 14.3 µM | [7] 2.47 µM and 1.79 µM | [3] 19.6 µM and 20.1 µM | [4] 2.06 µM and 3.45 µM | [5] 15 µM and 20.4 µM | [6] 2.75 µM and 2.86 µM

C#CCOC(=O)/C=C(C)/C=C/CC(C)CCCC(C)C (configuration not stated)
inactive: [8] | [7] | [4]

N#Cc1ccc(Cl)cc1
inactive: [8] | [2] | [4] | [5] | [6]

Nc1nc(N)nc(Cl)n1
inactive: [2] | [6] | [9]

CC(C=O)Cc1ccc2c(c1)OCO2 (configuration not stated)
inactive: [1] | [2] | [7] | [3] | [4] | [5] | [6] | [9]

CC(C)[N+](=O)[O-]
inactive: [8] | [2] | [3] | [4] | [5] | [6]

CC(C)(C1CCC(O)CC1)C1CCC(O)CC1 (configuration not stated)
inactive: [8] | [2] | [4] | [5]

CCCCOC(=O)COC(=O)c1ccccc1C(=O)OCCCC
inactive: [2] | [4] | [5] | [6] | [9]

CS(=O)(=O)c1ccc(C(=O)C2C(=O)CCCC2=O)c(Cl)c1COCC(F)(F)F
inactive: [8] | [2] | [3] | [5] | [6] | [9]

O=C=Nc1ccc(Cl)cc1
inactive: [1] | [2] | [7] | [3] | [4] | [5] | [6] | [9]
